According to PubChem BioAssay AID1159580 (chemical genetic matrix, 2015):
Several values for one entry are separate records, joined by “and”; a condition that tells them apart may be missing. Equal values may be shown once. The campaign covered roughly 5,500 compounds. About 2,000 (36%) were called active. Inconclusive results (about 18%) are left out. Cut-off read from the data, not from the text of the source: active = normalized growth mostly below about 0.91 (no sharp cut-off); inconclusive = no clear call, values can overlap the other calls; inactive = mostly above about 0.92. The list shows a part of the results.

Assay: chemical genetic growth profiling, strain panel (AID 1159580);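 note: tested at 20 µM; growth read once vehicle control cultures reached saturation at 30 °C; 1 = growth at the plate median or of vehicle wells; lower values mean less growth of the strain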
Settings: S. cerevisiae deletion strains, growth OD

Measured: normalized growth

NCC(=O)c1ccccc1
inactive: locus YAL013W, strain DEP1, active compounds read low 1.02 | locus YAL021C, strain ccr4, active compounds read low 1.02 | locus YAL026C, strain drs2, active compounds read low 1.01 | locus YAL030W, strain snc1, active compounds read low 1 | locus YBL061C, strain skt5, active compounds read low 0.995 | locus YBR009C, strain hhf1, active compounds read low 0.999 | locus YBR021W, strain FUR4, active compounds read low 1.02 | locus YBR023C, strain chs3, active compounds read low 1 | locus YBR171W, strain sec66, active compounds read low 1 | locus YBR229C, strain ROT2, active compounds read low 1.01 | locus YBR231C, strain swc5, active compounds read low 0.998 | locus YBR279W, strain paf1, active compounds read low 1.01 | locus YCL011C, strain gbp2, active compounds read low 1.01 | locus YCL016C, strain dcc1, active compounds read low 1 | locus YCL029C, strain bik1, active compounds read low 0.998 | locus YCL061C, strain MRC1, active compounds read low 0.996 | locus YCL069W, strain vba3, active compounds read low 0.997 | locus YCR088W, strain abp1, active compounds read low 1 | locus YDL005C, strain med2, active compounds read low 0.984 | locus YDL035C, strain GPR1, active compounds read low 1.02 | locus YDL040C, strain nat1, active compounds read low 1 | locus YDL074C, strain BRE1, active compounds read low 1.06 | locus YDL101C, strain DUN1, active compounds read low 1.02 | locus YDL134C, strain PPH21, active compounds read low 1.02 | locus YDL185W, strain tfp1, active compounds read low 0.996 | locus YDL192W, strain arf1, active compounds read low 0.997 | locus YDR001C, strain nth1, active compounds read low 1.01 | locus YDR069C, strain doa4, active compounds read low 1.02 | locus YDR101C, strain arx1, active compounds read low 0.983 | locus YDR137W, strain rgp1, active compounds read low 1.01 | locus YDR150W, strain NUM1, active compounds read low 1.03 | locus YDR159W, strain sac3, active compounds read low 0.993 | locus YDR162C, strain NBP2, active compounds read low 1.04 | locus YDR195W, strain ref2 0.976 | locus YDR297W, strain sur2, active compounds read low 0.989 | locus YDR318W, strain mcm21, active compounds read low 0.982 | locus YDR334W, strain swr1, active compounds read low 0.999 | locus YDR335W, strain msn5, active compounds read low 1.01 | locus YDR388W, active compounds read low 0.991 | locus YDR392W, strain spt3, active compounds read low 1.02 | locus YDR502C, strain sam2, active compounds read low 0.988 | locus YEL003W, strain gim4, active compounds read low 1 | locus YEL037C, strain rad23, active compounds read low 1 | locus YEL061C, strain CIN8 (second series), active compounds read low 1.02 | locus YEL061C, strain CIN8, active compounds read low 1.01 | locus YER015W, strain faa2, active compounds read low 1 | locus YER016W, strain bim1, active compounds read low 0.987 | locus YER110C, active compounds read low 0.996 | locus YER111C, strain swi4, active compounds read low 0.992 | locus YER155C, strain BEM2 (second series), active compounds read low 1 | locus YER155C, strain BEM2, active compounds read low 1.01 | locus YER167W, strain BCK2, active compounds read low 1.02 | locus YFR010W, strain ubp6, active compounds read low 0.999 | locus YGL078C, strain dbp3, active compounds read low 0.994 | locus YGL086W, strain mad1, active compounds read low 1 | locus YGL167C, strain pmr1, active compounds read low 0.997 | locus YGL173C, strain kem1, active compounds read low 0.998 | locus YGL227W, strain vid30, active compounds read low 1.01 | locus YGL240W, strain doc1, active compounds read low 1.02 | locus YGL248W, strain PDE1, active compounds read low 1.02 | locus YGL253W, strain hxk2, active compounds read low 1.02 | locus YGR078C, strain PAC10, active compounds read low 1.02 | locus YGR135W, strain pre9, active compounds read low 0.994 | locus YGR229C, strain SMI1, active compounds read low 1.03 | locus YGR252W, strain gcn5, active compounds read low 0.964 | locus YHR013C, strain ard1, active compounds read low 0.979 | locus YHR027C, strain rpn1, active compounds read low 1.02 | locus YHR030C, strain SLT2, active compounds read low 1.01 and 1.02 | locus YHR079C, strain IRE1 (second series), active compounds read low 0.996 | locus YHR079C, strain IRE1, active compounds read low 1.03 | locus YHR094C, strain hxt1, active compounds read low 0.988 | locus YHR129C, strain ARP1, active compounds read low 1.01 | locus YHR142W, strain chs7, active compounds read low 1.01 | locus YHR200W, strain rpn10, active compounds read low 0.988 | locus YIL066C, strain RNR3, active compounds read low 1.02 | locus YIL073C, strain SPO22, active compounds read low 0.951 | locus YIL125W, strain kgd1, active compounds read low 1 | locus YIR030C, strain dcg1, active compounds read low 0.992 | locus YJL092W, strain hpr5, active compounds read low 1 | locus YJL095W, strain BCK1 (second series), active compounds read low 0.999 | locus YJL095W, strain BCK1, active compounds read low 1.05 and 1.03 | locus YJL115W, strain asf1, active compounds read low 1 | locus YJL129C, strain trk1, active compounds read low 1 | locus YJL134W, strain LCB3, active compounds read low 1.01 | locus YJL154C, strain vps35, active compounds read low 1 | locus YJL164C, strain tpk1, active compounds read low 0.996 | locus YJL166W, strain qcr8, active compounds read low 1.02 | locus YJL168C, strain set2, active compounds read low 0.994 | locus YJL187C, strain SWE1 (second series), active compounds read low 1.02 | locus YJR043C, strain POL32, active compounds read low 1 | locus YJR066W, strain TOR1, active compounds read low 0.997
